# C diff growth: blocks growth of Clostridium difficile; Clostridium difficile clinical isolate growth, OD600, 24 h; active compounds read low; growth activity, negative = inhibition, % at 16 µg/mL (by protocol); hit rate 0.25% among 86,000;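 active = mean growth activity at or below -80% and every replicate also at or below -80%; inconclusive = mean at or below -80% but some replicate above -80%; inactive = mean growth activity above -80%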;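 note: 0% = DMSO wells and -100% = levofloxacin 16 µg/mL wells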
# Pf Dd2 growth: inhibitors of Plasmodium falciparum Dd2 growth; P. falciparum Dd2 growth, SYBR Green, 72 h; active compounds read low; activity change, % at 10 µM; hit rate 2.3% among 94,000; in the data active = activity change below about -80%; inconclusive = no clear call, values can overlap the other calls
# T cruzi growth-1: T. cruzi proliferation inhibition | inhibition, % at 8.34 µM | T. cruzi beta-gal in NIH3T3, GalScreen luminescence, 90 h | hit rate 5.9% among 77,000;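 active = mean inhibition above about 93%, with at least 55% of replicates each passing it, limit read from the data, passing the limit was not always enough; inconclusive = only one of those two conditions holds; inactive = neither condition holds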
# T cruzi growth-2: blocks T. cruzi growth in NIH3T3 host cells. shares compounds with T cruzi growth-1. T. cruzi beta-gal in NIH3T3, GalScreen luminescence, 90 h. inhibition, % at 8.35 µM. hit rate 72% among 5,600. AID 651739;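 active = mean replicate inhibition above about 95% and at least 55% of replicates individually reaching it, limit read from the data; inconclusive = only one of the two criteria is met; inactive = neither criterion is met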
# T cruzi growth-3: Trypanosoma cruzi proliferation inhibition. shares compounds with T cruzi growth-1. T. cruzi beta-gal in NIH3T3, GalScreen luminescence, 90 h. inhibition, % at 2.09 µM. hit rate 21% among 5,600;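 active = mean inhibition above about 95%, with at least 55% of replicates also reaching it, limit read from the data; inconclusive = meets just one of the two conditions; inactive = meets neither condition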;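 note: plate controls were neutral control median for no effect and positive control median for full effect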
# 3T3 cytotox: NIH/3T3 (mouse) viability loss. hit rate 14% among 5,600. shares compounds with T cruzi growth-1. cytotoxicity (signal decrease), % at 8.35 µM. NIH/3T3 viability, CellTiter-Glo ATP luminescence, 90 h;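 active = mean signal decrease across replicates above about 35% based on untreated-well scatter, with enough replicates individually passing, limit read from the data; inconclusive = no rule stated though some were filed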;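 note: 0% = median of neutral control wells and 100% = median of positive control wells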
# 3T3 cytotox 2: kills mouse NIH/3T3 fibroblasts; shares compounds with T cruzi growth-1; NIH/3T3 viability, CellTiter-Glo ATP luminescence, 90 h; inhibition, % at 24.9 µM; hit rate 56% among 5,600; AID 651744;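 active = mean loss of cell viability signal at or above a set limit, and enough replicates individually reaching it; inconclusive = meets only the mean limit or only the replicate share; inactive = meets neither condition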;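 note: 0% = median of neutral control wells and 100% = median of positive control wells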
# An asterisk follows results filed as active; ? = inconclusive; · = no result given. This is a sample that favours compounds with a hit; in the whole collection about 6.8% have one here.
SMILES,C diff growth,Pf Dd2 growth,T cruzi growth-1,T cruzi growth-2,T cruzi growth-3,3T3 cytotox,3T3 cytotox 2
O=S(=O)(c1ccccc1)N1[C@@H]2CNC[C@H]1C2c1ccc(-c2cccc(F)c2)cc1 (stereo partly specified),1.5,-23.1,·,·,·,·,·
COc1ccccc1CNC(=O)C[C@H]1CC[C@H]2[C@@H](COC[C@@H](O)CN2Cc2ccc3c(c2)OCO3)O1,2.6,4.2,17.9,·,·,·,·
C[C@@H]1CN([C@H](C)CO)S(=O)(=O)c2ccc(C#CCN(C)C)cc2O[C@H]1CN(C)Cc1ccc(F)cc1,-10.3,-69.8,115.5*,?,91.0,56.9*,107.4*
CC(C)C#Cc1cnc2c(c1)C(=O)N([C@@H](C)CO)C[C@H](C)[C@@H](CN(C)C(=O)Nc1ccc(F)cc1)O2,-2.7,-44.3,-13.2,·,·,·,·
O=C(C1CCOCC1)N1CC[C@@H]2[C@@H](CO)Nc3ccc(-c4ccc(F)cc4)cc3[C@@H]21,-6.7,32.0,104.7*,99.1*,60.4,-12.6,13.7
C[C@@H]1CN([C@H](C)CO)C(=O)c2cc(NC(=O)Cc3ccccc3)ccc2O[C@@H](C)CCCCO[C@@H]1CN(C)S(=O)(=O)c1cn(C)cn1,2.4,-58.1,26.1,·,·,·,·
COc1ccc(NC(=O)N(C)C[C@@H]2OCCCC[C@@H](C)Oc3ccc(NC(=O)Nc4ccc(C(F)(F)F)cc4)cc3C(=O)N([C@H](C)CO)C[C@H]2C)cc1,4.5,14.7,28.4,·,·,·,·
CCCC#Cc1ccc2c(c1)O[C@@H](CN(C)Cc1ccccn1)[C@H](C)CN([C@@H](C)CO)S2(=O)=O,3.1,·,107.4*,95.7*,90.2,64.4*,92.8*
CN(C)C(=O)[C@@H]1[C@@H](CO)[C@@H]2Cn3c(ccc(-c4ccccc4)c3=O)[C@H]1N2CC1CCCC1,-1.9,5.4,86.8,·,·,·,·
COc1ccc(S(=O)(=O)Nc2cccc3c2O[C@@H](CN(C)S(=O)(=O)c2ccc(OC)cc2)[C@@H](C)CN([C@@H](C)CO)C3=O)cc1,-4.9,3.8,·,·,·,·,·
C[C@H](CO)N1C[C@H](C)[C@H](CN(C)C(=O)C2CCCCC2)OCCCC[C@H](C)Oc2ccc(NS(=O)(=O)c3cccs3)cc2C1=O,10.4,-47.3,114.5*,81.9,45.1,7.0,9.9
N#C[C@@H]1[C@@H](c2ccc(C#CC3CCCC3)cc2)[C@H](CO)N1C(=O)c1cccc(F)c1,-5.0,-55.1,·,·,·,·,·
CC=Cc1ccc2n(c1=O)C[C@@H]1[C@@H](CO)[C@H](C(=O)Nc3ccc(-c4ccccc4)cc3)N(CCC)[C@H]21 (mixture of isomers),9.2,-37.7,103.0*,99.5*,67.9,7.4,105.6*
O=C(C[C@@H]1CC[C@H]2[C@@H](COC[C@@H](O)CN2C(=O)c2ccccc2F)O1)NCc1ccccc1,·,1.3,-10.7,·,·,·,·
COc1ccccc1NC(=O)N(C)C[C@@H]1OCc2ccccc2-c2c(n(C)c3ccccc23)C(=O)N([C@@H](C)CO)C[C@@H]1C,·,-53.9,27.5,·,·,·,·
O=C(CN1CCOCC1)N[C@H]1CC[C@@H](CCn2cc(C3CC3)nn2)O[C@H]1CO,7.4,20.1,·,·,·,·,·
Cc1noc(C)c1S(=O)(=O)Nc1ccc2c(c1)C(=O)N([C@@H](C)CO)C[C@H](C)[C@@H](CN(C)Cc1ccc(C(F)(F)F)cc1)OCCCC[C@H](C)O2,·,-8.4,102.8*,103.5*,74.1,-4.6,103.9*
CC(C)C#Cc1ccc([C@H]2[C@@H](CO)N(C(=O)c3cccc(F)c3)[C@H]2C#N)cc1,6.5,-68.9,93.3,·,·,·,·
COc1ccc2c3c([nH]c2c1)[C@@H](CO)N(Cc1nccs1)CC31CN(Cc2nccs2)C1,6.2,-36.7,·,·,·,·,·
CO[C@@H]1CN(C)C(=O)c2ccc(NC(C)=O)cc2OC[C@@H](C)N(CCc2ccccc2)C[C@H]1C,·,-28.2,30.0,·,·,·,·
C[C@@H]1CN([C@@H](C)CO)C(=O)c2c(c3ccccc3n2C)-c2ccccc2CO[C@H]1CN(C)C,-9.9,-17.1,?,?,43.9,16.4,30.9
C[C@H](CO)N1C[C@H](C)[C@@H](CN(C)Cc2ccc(C(F)(F)F)cc2)OCCCC[C@H](C)Oc2ccc(NC(=O)Nc3cccc4ccccc34)cc2C1=O,-3.2,13.6,?,98.8*,107.1*,23.1,3.8
